This note sets out measurements from PubChem BioAssay (NCATS).

Assay [1] has as its target Rap guanine nucleotide exchange factor 3 (Homo sapiens) (UniProt O95398). Description: Confirmatory qHTS for antagonist of cAMP-regulated guanine nucleotide exchange factor 3 (EPAC1) (AID 1645880). Also: nearly all actives have a fitted effect of over 55% in size. Also: potency is read from the fitted curve at half-maximal effect.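 As to activity, negative = inhibition: plate controls were DMSO only for no effect and full effect of the ATA control for full effect.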 The conditions noted are these: EPAC1 Rap1B-BODIPY-GDP exchange, fluorescence; activity, negative = inhibition: at 115 µM (top of the series). The gist of the method: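 Nucleotide exchange uses 100 nM EPAC1, 250 nM RAP1B-BODIPY-GDP and 50 uM GDP, with compounds in a concentration-titration series. After 5 min at room temperature, fluorescence (480 nm ex/540 nm em) is read every 5 min for 30 min. Data are normalized to control ATA and DMSO.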
Background: In qHTS, concentration-response curves come from the screen itself.

Assay [2] has the same target. Description: Confirmatory qHTS for agonist of cAMP-regulated guanine nucleotide exchange factor 3 (EPAC1) (AID 1645881). Also: nearly all actives have a fitted effect of over 75% in size. Also: potency is read from the fitted curve at half-maximal effect.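 As to activation: EPAC1 catalysed release of BODIPY-GDP from Rap1B seen as fluorescence loss; 100% = effect of cAMP agonist control.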
Assay [3] concerns the target Rap guanine nucleotide exchange factor 4 (Homo sapiens) (UniProt Q8WZA2). The assay is described as follows: Confirmatory qHTS for agonist of cAMP-regulated guanine nucleotide exchange factor 4 (EPAC2) (AID 1645884).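 Also: nucleotide exchange releases bodipy-GDP from Rap1 and this lowers its fluorescence; nearly all actives have a fitted effect of over 65% in size.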 Also: potency is read from the fitted curve at half-maximal effect. As to activation: % is scaled to controls: 0 for no effect and ±100 for the full control effect.
For assay [4], the target named is Rap guanine nucleotide exchange factor 3 (Homo sapiens) (UniProt O95398). The assay is described as follows: Counterscreen qHTS for antagonist of cAMP-regulated guanine nucleotide exchange factor 3 (EPAC1) (AID 1645888).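 Also: fluorescence loss as bound BODIPY-GDP is released from Rap1B; % of control where 0% means no effect.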 Summed up:
(§1)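 Rap1B–BODIPY-GDP (250 nM) with 50 uM GDP; compounds pin-transferred to 9.74 nM–152 uM final (activator) or from 7.32 nM upwards (inhibitor). Fluorescence Ex/Em 480/540 nm read at 5 and 30 min, then after adding cAMP or buffer, at room temperature.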
(In general: A counterscreen serves to expose hits that act by an unwanted route or on another target.)

For assay [5] the target is unchanged. The assay is described as follows: Counterscreen qHTS for agonist of cAMP-regulated guanine nucleotide exchange factor 3 (EPAC1) (AID 1645889). Also: nearly all actives have a fitted effect of over 40% in size. Also: potency is read from the fitted curve at half-maximal effect. As to activation: % of control where 0% means no effect. Summed up:
as §1

The target of assay [6] is Cytochrome P450 3A4 (Homo sapiens) (UniProt P08684). Description: qHTS Assay for Activators of Cytochrome P450 3A4 (AID 885). Also: nearly all actives have a fitted effect of over 65% in size. Summed up: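 20nM CYP3A4 + 25uM Luciferin-PPXE (=KM), 200mM KPO4; cpd 10 min RT; NADPH regen, 60 min RT; stop w/ detection buffer, 20 min; luminescence. Normalized to 57 uM ketoconazole.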
Chain of Cytochrome P450 3A4 (Homo sapiens) (P08684 whole entry, looked up, the tested form may be a part): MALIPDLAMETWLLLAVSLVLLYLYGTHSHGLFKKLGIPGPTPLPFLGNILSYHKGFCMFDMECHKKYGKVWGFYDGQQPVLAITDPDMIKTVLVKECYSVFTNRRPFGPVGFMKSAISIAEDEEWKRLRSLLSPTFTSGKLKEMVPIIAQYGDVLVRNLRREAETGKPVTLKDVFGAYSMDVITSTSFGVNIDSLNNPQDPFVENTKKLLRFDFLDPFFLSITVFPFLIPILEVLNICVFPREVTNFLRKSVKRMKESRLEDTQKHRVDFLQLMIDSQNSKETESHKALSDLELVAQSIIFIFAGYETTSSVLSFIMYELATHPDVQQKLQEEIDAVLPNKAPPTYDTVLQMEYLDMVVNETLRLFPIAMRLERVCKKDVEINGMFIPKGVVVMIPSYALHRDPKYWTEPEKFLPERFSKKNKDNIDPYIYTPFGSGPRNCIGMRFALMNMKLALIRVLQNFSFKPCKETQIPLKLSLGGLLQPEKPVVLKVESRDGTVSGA
Assay [7] in a line: qHTS for Inhibitors of the vitamin D receptor (VDR): Hit Validation using a Texas Red Assay (AID 602201). Also: potency is read from the fitted curve at half-maximal effect. The gist of the method: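 Fluorescence polarization with 1.5 uM VDR-LBD, LG19078 and 7 nM Texas Red (final). After 2 hours at ambient temperature, read at Ex 595 nm/Em 615 nm.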
The nature of assay [8]: AP1 Signaling Pathway (AID 357; active = well fitted curve in either direction with a large enough effect, not every such curve was filed as active;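 also: ME-180 reporter cells stimulated with EGF at its EC50 level; % is scaled to controls: 0 for no effect and ±100 for the full control effect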). The conditions noted are these: ME-180 AP-1-bla reporter, EGF-induced, beta-lactamase ratio, 5 h; at 7.69 µM (top of the series) unless noted. Summed up:
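Titration-series screen for positive or negative modulators of EC50 EGF-induced signaling in ME-180 cells carrying an AP-1-driven beta-lactamase reporter. After 5 hours at 37 degrees Celsius, CCF4 460nm/530nm emission ratio gave %Activity; AC50 values derived.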

Assay [9] can be described thus: NFAT Signaling Pathway (AID 444; active = well fitted curve in either direction with a large enough effect, not every such curve was filed as active;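 also: carbachol stimulus at about its EC50 of 1 µM final; % is scaled to controls: 0 for no effect and ±100 for the full control effect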). The conditions noted are these: Jurkat NFAT-bla M1, carbachol, beta-lactamase ratio, 5 h; at 7.69 µM (top of the series) unless noted. Summed up: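 Jurkat cells with NFAT-driven β-lactamase reporter and co-expressed M1 receptor, stimulated with carbachol (final 1 uM, ~EC50), compound titration, 5 h at 37 °C. CCF4 loaded 1 h at RT; 460/530 nm ratio gave %activity and AC50.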

A short description of assay [10]: Stat Signaling Pathway (AID 446; active = well fitted curve in either direction with a large enough effect, not every such curve was filed as active;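 also: ME-180 cervical cancer cells given 40 pM IL-6 alongside compound; SIE-controlled beta-lactamase reporter measured as 460/530 nm FRET emission ratio; % is scaled to controls: 0 for no effect and ±100 for the full control effect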). The gist of the method: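 ME-180 SIE-bla cells; overnight plating; cpd + IL-6 40 pM, 5 h, 37 C; LiveBLAzer 2.5 h RT; 460/530 nm emission ratio. Normalized to 300 pM IL-6 and 125 nM JAK inhibitor controls.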
In assay [11] the target is Glucocorticoid receptor (Homo sapiens) (UniProt P04150). The assay is described as follows: GR-GFP Redistribution (AID 450;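 active = compounds whose dose series gives a full or clear partial fitted curve of increased nuclear translocation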; also: potency is read from the fitted curve at half-maximal effect). To be noted: U2OS GR-GFP nuclear translocation, laser cytometry, 2 h.
Chain of Glucocorticoid receptor (Homo sapiens) (P04150 whole entry, looked up): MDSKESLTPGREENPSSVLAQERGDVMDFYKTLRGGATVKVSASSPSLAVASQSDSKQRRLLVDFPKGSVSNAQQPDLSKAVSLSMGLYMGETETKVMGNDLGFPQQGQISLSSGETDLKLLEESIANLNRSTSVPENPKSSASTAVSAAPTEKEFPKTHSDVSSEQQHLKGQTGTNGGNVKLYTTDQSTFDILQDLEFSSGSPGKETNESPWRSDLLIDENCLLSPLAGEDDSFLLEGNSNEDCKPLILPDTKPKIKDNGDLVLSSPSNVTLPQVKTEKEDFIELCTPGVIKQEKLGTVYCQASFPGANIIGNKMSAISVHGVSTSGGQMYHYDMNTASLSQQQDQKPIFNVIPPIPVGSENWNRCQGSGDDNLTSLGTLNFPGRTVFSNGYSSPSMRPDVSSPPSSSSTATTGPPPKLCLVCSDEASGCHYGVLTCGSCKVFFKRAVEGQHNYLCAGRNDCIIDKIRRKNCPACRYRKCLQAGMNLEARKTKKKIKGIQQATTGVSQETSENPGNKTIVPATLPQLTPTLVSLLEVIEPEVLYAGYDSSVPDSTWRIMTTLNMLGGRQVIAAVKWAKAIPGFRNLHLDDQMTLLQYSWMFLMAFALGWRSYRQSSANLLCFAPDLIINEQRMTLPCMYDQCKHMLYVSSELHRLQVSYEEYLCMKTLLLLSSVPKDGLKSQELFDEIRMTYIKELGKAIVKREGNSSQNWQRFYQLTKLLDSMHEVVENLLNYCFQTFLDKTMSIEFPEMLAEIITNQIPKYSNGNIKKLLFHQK

A number with no mark means an inactive call. Inconclusive results are not listed. The source made the active and inactive calls. Unless noted, calls follow the shape of the dose curve; as a rule, active = well fitted curve in the direction sought with a large enough effect; inconclusive = small, poorly fitted or top-dose-only effect, or another doubt; inactive = no such curve, though single readings can be large; an effect the other way counts as inactive or inconclusive.

Chain of Rap guanine nucleotide exchange factor 4 (Homo sapiens) (Q8WZA2 whole entry, looked up): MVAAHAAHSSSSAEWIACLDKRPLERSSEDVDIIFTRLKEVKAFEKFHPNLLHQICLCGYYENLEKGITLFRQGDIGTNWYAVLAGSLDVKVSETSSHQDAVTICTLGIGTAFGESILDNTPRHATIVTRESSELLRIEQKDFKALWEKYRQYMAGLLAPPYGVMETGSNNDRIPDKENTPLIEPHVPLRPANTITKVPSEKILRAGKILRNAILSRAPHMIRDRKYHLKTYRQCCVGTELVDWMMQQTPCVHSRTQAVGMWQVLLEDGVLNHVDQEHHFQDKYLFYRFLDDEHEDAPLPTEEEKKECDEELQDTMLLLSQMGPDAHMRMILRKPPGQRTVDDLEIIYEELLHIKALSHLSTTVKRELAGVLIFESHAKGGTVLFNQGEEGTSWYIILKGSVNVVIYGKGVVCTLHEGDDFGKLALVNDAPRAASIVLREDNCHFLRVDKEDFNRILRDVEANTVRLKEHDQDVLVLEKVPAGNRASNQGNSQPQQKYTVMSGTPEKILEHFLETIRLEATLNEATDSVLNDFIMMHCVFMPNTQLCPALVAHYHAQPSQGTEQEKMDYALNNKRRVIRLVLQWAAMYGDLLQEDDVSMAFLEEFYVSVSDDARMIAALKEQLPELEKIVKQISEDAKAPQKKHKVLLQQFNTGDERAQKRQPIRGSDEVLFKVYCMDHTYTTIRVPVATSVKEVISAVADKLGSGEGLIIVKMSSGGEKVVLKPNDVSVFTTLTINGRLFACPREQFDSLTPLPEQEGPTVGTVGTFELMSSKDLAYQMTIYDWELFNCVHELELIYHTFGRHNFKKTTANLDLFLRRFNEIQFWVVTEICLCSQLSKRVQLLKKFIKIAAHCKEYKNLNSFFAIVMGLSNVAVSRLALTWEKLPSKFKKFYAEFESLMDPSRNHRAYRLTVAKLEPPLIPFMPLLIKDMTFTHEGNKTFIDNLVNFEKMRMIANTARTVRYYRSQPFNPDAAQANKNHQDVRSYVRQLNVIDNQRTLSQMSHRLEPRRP
Chain of Rap guanine nucleotide exchange factor 3 (Homo sapiens) (O95398 whole entry, looked up): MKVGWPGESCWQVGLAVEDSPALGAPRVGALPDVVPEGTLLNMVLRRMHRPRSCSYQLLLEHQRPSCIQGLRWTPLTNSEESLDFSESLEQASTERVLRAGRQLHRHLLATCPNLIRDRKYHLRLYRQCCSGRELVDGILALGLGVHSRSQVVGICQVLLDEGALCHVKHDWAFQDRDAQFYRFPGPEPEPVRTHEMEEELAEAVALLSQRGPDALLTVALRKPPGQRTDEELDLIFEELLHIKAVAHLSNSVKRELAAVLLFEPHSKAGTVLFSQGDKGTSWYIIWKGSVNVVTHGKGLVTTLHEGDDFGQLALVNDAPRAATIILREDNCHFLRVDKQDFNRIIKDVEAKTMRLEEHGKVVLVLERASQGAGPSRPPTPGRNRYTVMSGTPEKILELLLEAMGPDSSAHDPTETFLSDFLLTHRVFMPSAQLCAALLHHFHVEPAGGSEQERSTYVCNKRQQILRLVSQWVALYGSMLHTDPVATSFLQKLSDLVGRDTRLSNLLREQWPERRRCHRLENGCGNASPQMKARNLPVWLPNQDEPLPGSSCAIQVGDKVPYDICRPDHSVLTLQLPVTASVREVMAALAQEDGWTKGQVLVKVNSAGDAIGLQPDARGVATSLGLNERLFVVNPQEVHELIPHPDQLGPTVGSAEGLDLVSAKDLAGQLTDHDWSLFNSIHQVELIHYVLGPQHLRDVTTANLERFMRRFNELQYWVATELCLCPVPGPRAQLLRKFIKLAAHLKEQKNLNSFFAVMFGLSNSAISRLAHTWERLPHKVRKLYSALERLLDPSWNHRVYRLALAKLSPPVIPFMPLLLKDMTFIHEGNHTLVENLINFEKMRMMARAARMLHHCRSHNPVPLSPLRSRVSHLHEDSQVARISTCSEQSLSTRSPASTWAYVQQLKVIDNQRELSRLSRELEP

For the molecule `O=C1c2cccc3c(N4CCCCC4)ccc(c23)C(=O)N1c1cccc(O)c1`, the Potency entry in assay [1] and in assay [4] was “inactive” in each case. Further, the Potency is 100 µM (active) in assay [2], 112 µM (active) in assay [3] and 50.1 µM (active) in assay [5].
Consider `CC(C)Cn1c(N)c(C(=O)COC(=O)c2cc(-c3ccco3)nc3ccccc23)c(=O)n(C)c1=O`, for which the molecule was called inactive in [6]. In addition, in assay [1], the Potency was 30.1 µM (active). Also, the Potency entry in [2], in assay [3], in [4] and in assay [5] was “inactive” throughout.
As for `Cc1noc(C)c1C(=O)N(CC(C)C)c1nc2ccccc2s1`, the Potency result in assay [1], in assay [2], in assay [3], in assay [4] and in assay [5] was “inactive” throughout.
For `O=C(O)Cc1ccc(C(=O)c2ccc(Cl)cc2Cl)s1`, the Potency result in [1], in assay [2], in assay [3] and in assay [5] was “inactive” each time.
`CC(=O)NC(c1ccccc1)c1nc(-c2cccs2)cs1` (stereo not given): the Potency entry in [1], in [2], in assay [3], in assay [4] and in [5] was “inactive” throughout.
Take `Cc1oc2c(c1C(=O)c1ccccc1)C(=O)C(=O)c1ccccc1-2`: the values for the Potency in assay [7] and in assay [1] were 3.98 µM (active) and 42.6 µM (active), respectively. Also, the Potency result in assay [2], in assay [3] and in assay [4] was “inactive” each time.
On to `COc1ccc(/C=C2\SC(=S)NC2=O)cc1OS(=O)(=O)c1ccc(NC(C)=O)cc1`, for which, in assay [1], the Potency is 37.9 µM (active). In addition, the Potency entry in assay [2], in [3], in assay [4] and in [5] was “inactive” in each case.
As to `O=C(O)Cc1ccc(N=Nc2c(O)c(C(=O)O)cc3ccccc23)cc1`, the Potency in assay [1] is 33.8 µM (active). The Potency entry in [2], in assay [3], in [4] and in assay [5] was “inactive” each time.
Turning to `C[C@@H]1CN([C@@H](C)CO)C(=O)Cc2cc(NC(=O)C3CCCCC3)ccc2O[C@H]1CN(C)S(=O)(=O)c1ccccc1`, the Potency entry in assay [1], in assay [2], in assay [3] and in [5] was “inactive” each time.
For the molecule `O=C1ON=C(c2ccccc2)/C1=C/c1ccc(-c2ccccc2[N+](=O)[O-])o1`, the Potency is 4.47 µM (active) in [7] and 37.9 µM (active) in [1]. For the same molecule, the Potency entry in assay [2], in [3] and in assay [4] was “inactive” throughout.
Take `CCC(NC(=O)Nc1ncccc1C)(C(F)(F)F)C(F)(F)F`: the values for the activity change, negative = inhibition in assay [8] and in assay [9] were 11.9% [at 17.2 µM] and -12% [at 17.2 µM], respectively. In addition, the call in assay [10] was inactive. Also, the Potency in assay [11] is above 20.6 µM. The Potency entry in [1], in assay [2], in assay [3], in [4] and in assay [5] was “inactive” in each case.
Consider `CCCCCN(C(=O)CCC(=O)OCC(=O)N1CCC(C)CC1)c1c(N)n(CCCC)c(=O)[nH]c1=O`, for which the Potency result in [1], in assay [2], in assay [3] and in [5] was “inactive” in each case.
Consider `Cc1cc(C)c2nc(N3C(=O)C(O)=C(C(=O)c4ccco4)C3c3cccc(O)c3)sc2c1` (stereo not given), for which, in assay [1], the Potency was 26.9 µM (active). Also, the Potency result in [2], in assay [3] and in assay [5] was “inactive” throughout.
`Cc1nc(S/C(=C/c2ccc(-c3cc(Cl)ccc3C)o2)C(=O)O)n[nH]1`: the Potency in assay [1] is 26.9 µM (active). Also, the Potency entry in assay [2], in assay [3] and in assay [5] was “inactive” throughout.
In the case of `COc1c(S(=O)(=O)N2CCCC2)ccc(Cl)c1Cl`, the Potency entry in [1] and in assay [2] was “inactive” throughout. Moreover, the activation is 4.79% [at 17.1 µM, percent relative to cAMP agonist control] in [3] and 23.7% [at 30.8 µM] in assay [5]. Further, the activity change, negative = inhibition in assay [4] was -12% [at 30.8 µM].
On to `CCC(CC)NC(=O)c1ccccc1Oc1ccccc1`, for which the Potency entry in [1] and in assay [2] was “inactive” in each case. Besides, the activation in [3] was 3.85% [at 17.1 µM, percent relative to cAMP agonist control]; in assay [5] it was 13.2% [at 30.8 µM]. Besides, the activity change, negative = inhibition in assay [4] was 6.83% [at 30.8 µM].
With `COC(=O)C1=CN(Cc2cccs2)C=C(C(=O)OC)C1c1cccc(Cl)c1`, the Potency result in [1] and in assay [2] was “inactive” throughout. The activation is 2.31% [at 17.1 µM, percent relative to cAMP agonist control] in assay [3] and 24.6% [at 30.8 µM] in assay [5]. Besides, in assay [4], the activity change, negative = inhibition is -4.15% [at 30.8 µM].
For `CCCCOc1ccc(/C=C/C(=O)OCC(=O)NC(=O)NCC(C)C)cc1OCC`, the Potency result in assay [1], in assay [2], in assay [3], in [4] and in assay [5] was “inactive” each time.
